Compounds with a hit are over-represented: about 6.5% of the library has one in this group of screens.
HCMV inh = qHTS Assay for inhibitors of the human cytomegalovirus (HCMV). 410,000 tested, 4.5% active. HFF cells, HCMV-luciferase reporter, 72 h; stronger effect = lower value. activity change, negative = inhibition, % at 57.5 µM; in the data active = activity change below about -60%; inconclusive = no clear call, values can overlap the other calls; inactive = above about -39%
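Luciferase read-out from HCMV-luciferase-infected HFFs (MOI 1 PFU/cell) 72 h post infection at 37C; compounds added after 16 h cell attachment; activity normalized between buffer-only basal and Salinomycin (10uM) inhibitor controls.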
FMDV antiviral = High Throughput Screening for Foot and Mouth Disease Virus Antivirals. FMDV antiviral cell-based qHTS. Potency, µM (top dose mostly 57.9 µM), for the others: top-dose activity change, negative = inhibition, hits mostly inhibitors. 410,000 tested, 1.2% active. AID 1159524, 2015; calls by dose curve; tested in HEK293T cells; note: read-out not given here; potency is the fitted concentration of half-maximal effect; nearly all actives have a fitted effect of over 45% in size
VACV Venus inh = qHTS for Stage-Specific Inhibitors of Vaccinia Orthopoxvirus: Venus Reporter Primary qHTS; 330,000 tested, 0.46% active; Potency, µM (top dose mostly 36.5 µM), for the others: at the top dose activity change, negative = inhibition, hits mostly inhibitors; Vaccinia virus Venus reporter expression, fluorescence; calls by dose curve; tested in A549 cells; note: potency is the fitted concentration of half-maximal effect; nearly all actives have a fitted effect of over 30% in size
MARV entry inh = qHTS for inhibitors of binding or entry into cells for Marburg Virus. Marburg virus pseudotyped entry inhibition, cell reporter. Potency, µM (highest dose often 37.8 µM), inactives show top-dose activity change, negative = inhibition, most hits filed as inhibitors. 300,000 tested, 1.8% active. AID 540276, 2011; calls by dose curve; tested in HEK293 cells; note: potency is the fitted concentration of half-maximal effect
Vaccinia mCherry = qHTS for Stage-Specific Inhibitors of Vaccinia Orthopoxvirus: mCherry Reporter Primary qHTS. Vaccinia virus mCherry reporter infection, fluorescence. Potency, µM (titrated, usually from 36.5 µM), without a hit: top-dose activity change, negative = inhibition, actives largely listed as inhibitors. 310,000 tested, 0.63% active. AID 720579, 2013; calls by dose curve; tested in A549 cells; note: potency is the fitted concentration of half-maximal effect; nearly all actives have a fitted effect of over 35% in size
Lassa entry inh = qHTS for Inhibitors of binding or entry into cells for Lassa Virus; Potency, µM (series often up to 37.9 µM), inactives show at the highest dose activity change, negative = inhibition, most hits filed as inhibitors; 300,000 tested, 1.2% active; AID 540256, 2011; Lassa virus pseudotype entry inhibition, cell reporter; calls by dose curve; tested in HEK293 cells; note: potency is the fitted concentration of half-maximal effect; nearly all actives have a fitted effect of over 50% in size
* = called active by the depositor; i = inactive; ? = inconclusive; nt = no result given; + = active, no number; ! = not confirmed by another sample; [ ] = another dose, or the depositor's remark. % is set by controls: 0 for no effect and ±100 for the full control effect.

SMILES | HCMV inh | FMDV antiviral | VACV Venus inh | MARV entry inh | Vaccinia mCherry | Lassa entry inh
Cc1ccccc1C(=O)Nc1cccc(-c2cn3cccnc3n2)c1 | 25 | -11% | -5% | nt | -3% | -21%[46.1 µM]
COc1ccc(C)cc1Nc1n[n+](-c2ccccc2)c(-c2c(OC)ccc3ccccc23)s1 | -101* | ? | ? | nt | 14µM* | nt
c1ccc2c(c1)OCC(C1=NCCN1)O2 (configuration not stated) | 4 | ? | -10% | ? | -10% | 2.6µM*!
CC(=O)c1cccc(N/C=C\C(=O)c2ccc(C)cc2)c1 | 103 | -33% | -17% | ? | -12% | 7.9µM*
COc1ccc(NC(=S)N2CCCC(c3nc4ccc(C)cc4[nH]3)C2)c(OC)c1 (configuration not stated) | -87* | -5% | nt | -9% | nt | -10%
O=C(c1ccc(Cl)c(S(=O)(=O)N2CCCC2)c1)N1CCN(c2ccc(F)cc2)CC1 | -87* | ? | -27% | ? | ? | ?
O=C(OCc1ccc(F)cc1)c1ccc2c(c1)-c1ccccc1C2=O | -2 | 44% | -19% | -3% | nt | 1.1µM*
CC(C)c1cc(C(C)C)c(S(=O)(=O)N2CCNCC2)c(C(C)C)c1 | -18 | -7% | -5% | 10µM* | ? | ?
O=[N+]([O-])c1cccnc1N/N=C/c1ccccc1O | -97* | 3% | 13% | ? | ? | ?
COc1ccc2nc(C(F)(F)Cl)c(C#N)c(N)c2c1 | -88* | 21% | nt | nt | nt | nt
Cc1cc(/C=C2\C=Cc3ccccc32)cc(C)c1N | nt | nt | -21% | nt | 17% | nt
COc1cc(NC(=O)CC2C(=O)N(c3cccc(C)c3)C(=O)N2Cc2ccco2)cc(OC)c1 (configuration not stated) | -32 | -6% | -6% | nt | -6% | ?
Cc1cccc(NC(=O)c2sc3nc(-c4ccccc4)cn3c2C)c1C | 2 | 28% | -11% | nt | -12% | -13%[46.1 µM]
Cc1ccccc1-c1nc2c(=O)n(C)c(=O)nc-2n(C)n1 | nt | nt | 0.89µM* | nt | 2.8µM* | nt
CCOc1ccc(S(=O)(=O)n2c(C)nc3ccccc32)cc1 | -25 | -18% | -12% | 22% | -4% | 0%
O=C(Nc1nc(COc2ccccc2)cs1)C12CC3CC(CC(C3)C1)C2 | -84* | -10% | nt | -5% | nt | -5%
CCc1c(C)sc(NC(=O)C2CC2c2ccccc2)c1C(N)=O (configuration not stated) | ? | 9% | nt | 3.3µM* | nt | 2.9µM*
O=C(Nc1cccc2[nH]ncc12)c1ccc(F)cc1 | -76* | 62% | nt | ? | nt | 4%
O=C(Nc1cc(Cl)cc(Cl)c1)c1cnn2c1NC(=C1CC1)C=C2C(F)F | nt | nt | -8% | nt | -8% | nt
Cc1ccccc1NS(=O)(=O)c1ccc(C(=O)NCC2(N3CCOCC3)CCCCC2)cc1 | -6 | -2% | nt | nt | nt | nt
O=C(Nc1ccc([N+](=O)[O-])cc1Cl)c1cccc([N+](=O)[O-])c1 | 1 | 5% | -20% | nt | -6% | nt
CCCc1cc(N2CCOCC2)n2ncc(-c3ccccc3)c2n1 | -62* | -2% | nt | nt | nt | nt
COc1ccc(/C(C)=N/NC(=O)c2nnn(-c3nonc3N)c2-c2cccs2)cc1 | 0 | ? | -4% | -2%[46.1 µM] | i | 2%[46.1 µM]
COc1ccccc1CNC(=O)CN(c1ccccc1OC)S(C)(=O)=O | -17 | -9% | -13% | nt | -14% | -4%[46.1 µM]
COc1ccccc1-c1csc(NC(=O)c2ccc(N3C(=O)CCC3=O)cc2)n1 | 32 | 18µM* | nt | nt | nt | nt
SMILES | HCMV inh | FMDV antiviral | VACV Venus inh | MARV entry inh | Vaccinia mCherry | Lassa entry inh
Cc1ccc(NC(=O)CCC(=O)c2cccs2)cc1F | -64* | -10% | -18% | 19%[46.1 µM] | 4% | 2%
COC(=O)C1=C(c2ccccc2)c2ccccc2S(=O)(=O)N1CC(=O)Nc1ccc(F)c(F)c1 | -30 | -13% | 1% | ? | -12% | 11µM*
CC(C)c1ccc(/C=N/N2CCCCC2)cc1 | -70* | -11% | 2% | ? | -5% | 4%
COc1ccccc1N(CC(=O)Nc1cc(C)on1)S(=O)(=O)c1cccc(C(F)(F)F)c1 | -64* | -3% | nt | nt | nt | nt
CCCc1ccc(S(=O)(=O)N2CCN(C(C)C(=O)NC3CCCC3)CC2)cc1 (configuration not stated) | -24 | -12% | -19% | -1% | i | ?
O=c1c2sc3nc(N4CCOCC4)c4c(c3c2nnn1Cc1ccccc1)CCCC4 | -100* | -11% | ? | 10% | nt | 17%
CC(C)CN(CCNC(=O)c1cn(C)c2ccc(S(=O)(=O)N3CCCCCC3)cc2c1=O)CC(C)C | -8 | -15% | 11% | 6%[46.1 µM] | 1% | 5%[46.1 µM]
O=[N+]([O-])c1ccc(-c2nc(Nc3cccc(O)c3)c3ccccc3n2)cc1 | -10 | ? | nt | nt | nt | nt
CC(=O)c1cccc(NS(=O)(=O)c2ccc(N/C=C\C(=O)c3ccc(C)cc3)cc2)c1 | -2 | ? | ? | ? | -9% | -3%
CCc1nnc(NC(=O)c2nc(SCc3ccc(F)cc3)ncc2Cl)s1 | 17 | 47% | 7% | -17%[46.1 µM] | 1% | -4%[46.1 µM]
Oc1c(C(Nc2nc3ccccc3s2)c2ccco2)ccc2cccnc12 (configuration not stated) | -98* | 26% | ? | ? | 2.8µM* | ?
CC(=O)c1c(C)[nH]c(C(=O)OCC(=O)Nc2cccc(S(=O)(=O)N(C)C)c2)c1C | -61* | -14% | -12% | 0%[46.1 µM] | i | -6%[46.1 µM]
COc1ccc(NS(=O)(=O)c2cc(NC(=O)c3ccc(=O)[nH]c3)ccc2C)cc1 | 66 | 71% | nt | nt | nt | nt
COc1cccc(C(=O)N(c2ccc(OC)cc2OC)C2C=CS(=O)(=O)C2)c1 (configuration not stated) | 5 | nt | -6% | 4% | ? | -6%
COc1cc(/C=N/Nc2ccccn2)cc(OC)c1O | 21 | 23% | -21% | ? | -27% | 7.9µM*
COCCN(C)C(=O)c1cnn(-c2ncc3c(n2)-c2ccccc2CCC3)c1C1CC1 | nt | 43% | 3% | nt | -8% | nt
CCN(CC)C(=O)CN1C(=O)/C(=C/c2ccccc2)SC1=S | -63* | -13% | -7% | nt | -21% | nt
COc1ccc2oc(/C=C/N(C)C)c(C(=O)c3ccc(Cl)cc3)c2c1 | -23 | -3% | nt | 21µM* | nt | ?
CCN(Cc1ccc(OC)cc1)c1ccc(-c2nc(-c3ccncc3)no2)cc1[N+](=O)[O-] | 9 | -17% | -15% | 2%[46.1 µM] | -21% | 2%[46.1 µM]
C=Cn1cc[n+](CC(=O)c2ccc(-c3ccccc3)cc2)c1 | -63* | -22% | 0% | 12%[46.1 µM] | i | -24%[46.1 µM]
Cc1ncc2c(c1CNS(=O)(=O)N(C)C)CCN(C(=O)c1[nH]c3ccc(Cl)cc3c1C)C2 | nt | -21% | -12% | nt | -14% | nt

Bioassay records from PubChem.
